A short description of assay [1]: qHTS profiling of the MIPE4 collection as inhibitors of Plasmodium falciparum (3D7) proliferation (AID 743344).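 Also: scaled between DMSO vehicle wells and 0.29 µM artemisinin as full inhibition.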 The note with it: P. falciparum 3D7 in erythrocytes, SYBR Green DNA fluorescence, 72 h; at 28.5 µM unless noted. Summed up: (§1)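 Parasite DNA was quantified by SYBR Green I fluorescence (ex 485, em 535 nm) after overnight lysis in saponin/Triton buffer at room temperature. Cultures at 0.3% parasitemia and 2.5% hematocrit were first exposed to compound for 72 h at 37 C; signals were normalised to artemisinin (0.29 uM) and vehicle wells.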

Assay [2] is described as follows: qHTS profiling of the MIPE4 collection as inhibitors of Plasmodium falciparum (DD2) proliferation (AID 743345). The note with it: P. falciparum Dd2 in erythrocytes, SYBR Green DNA, 72 h; at 28.5 µM unless noted. Summed up: as §1
(In general: Quantitative high-throughput screening tests each substance at several concentrations.)

A short description of assay [3]: qHTS profiling of the MIPE4 collection as inhibitors of Plasmodium falciparum (DD2) proliferation (Rep 2) (AID 743346). The conditions noted are these: P. falciparum Dd2 in erythrocytes, SYBR Green DNA, 72 h; at 28.5 µM unless noted. The method in brief: as §1
A short description of assay [4]: qHTS profiling of the MIPE4 collection as inhibitors of Plasmodium falciparum (HB3) proliferation (AID 743347).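 Also: plate controls were DMSO vehicle wells for no effect and artemisinin wells for full effect.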 The conditions noted are these: P. falciparum HB3 in erythrocytes, SYBR Green DNA, 72 h; at 28.5 µM unless noted. The method in brief: as §1
Assay [5] in a line: High-throughput drug toxicity screening in the BPDCN cell line Gen2.2 (AID 1224824).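 Also: cells exposed to compounds for 48 h before reading.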 The note with it: Gen2.2 BPDCN cells; at 45.8 µM (top of the series) unless noted. The method in brief: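 Gen2.2 cells, 500 per well in phenol red-free RPMI with 10% FBS, exposed to compounds 48 h at 37 C, 5% CO2; viability by CellTiter-Glo luminescence. Percent activity scaled to DMSO (100%) and 9.2 uM bortezomib final (0%).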

A short description of assay [6]: High-throughput drug toxicity screening in the BPDCN cell line Cal-1 (AID 1224825). The conditions noted are these: Cal-1 BPDCN cell viability, qHTS; at 45.8 µM (top of the series) unless noted. The method in brief:
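CellTiter-Glo luminescence after 48 h compound exposure; percent activity scaled with DMSO as 100% and bortezomib (9.2 uM final) as 0%. Cal-1 cells seeded at 500/well in RPMI, 10% FBS, no phenol red.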

Assay [7] is described as follows: qHTS assay for measurement of the activity of small molecule inhibitors on Zika virus induced Caspase-3 activity in human iPSC derived neural progenitor cells (hNPCs) (AID 1224857; active = well fitted curve in the direction sought with a large enough effect; an effect the other way counts as inactive or inconclusive; also: % of control where 0% means no effect; nearly all actives have a fitted effect of over 65% in size). Summed up: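 Values are percent inhibition of virus-induced caspase-3/7 signal, scaled between uninfected cells and ZIKV-infected cells. Infection used 2 FFU/cell for 6 h after 1 h compound exposure.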

A short description of assay [8]: qHTS assay for measurement of the activity of small molecule inhibitors on Zika virus induced Caspase-3 activity in human astrocytoma cells (AID 1224859; active = well fitted curve in the direction sought with a large enough effect; an effect the other way counts as inactive or inconclusive;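 also: plate controls were ZIKV-infected untreated cells for no effect and uninfected cells for full effect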). Summed up:
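Compound added 1 h pre-infection; ZIKV 2 FFU/cell on SNB-19 cells, 6 h, 37 C/5% CO2. Caspase-Glo 3/7 luminescence; values as % inhibition of ZIKV-induced caspase activity.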

The nature of assay [9]: qHTS Screen of the MIPE 4.0 Collection Against Ewings Sarcoma (EW8) (AID 1259255; active = well fitted curve in the direction sought with a large enough effect; an effect the other way counts as inactive or inconclusive; also: nearly all actives have a fitted effect of over 35% in size; also: potency is read from the fitted curve at half-maximal effect;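 as to viability: 100% = DMSO-treated cells and 0% = medium-only wells without cells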). The method in brief: (§2)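 Dose series incubated 48 h with cells in RPMI plus 5% FBS, glutamine and penicillin/streptomycin; cell viability then quantified via CellTiter-Glo.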
Assay [10] can be described thus: qHTS Screen of the MIPE 4.0 Collection Against Ewings Sarcoma (TC32) (AID 1259256; active = well fitted curve in the direction sought with a large enough effect; an effect the other way counts as inactive or inconclusive; also: nearly all actives have a fitted effect of over 45% in size; also: potency is read from the fitted curve at half-maximal effect). Summed up:
as §2

Assay [11] is described as follows: qHTS Screen of the MIPE 4.0 Collection Against Ewings Sarcoma (TC71) (AID 1259253; active = well fitted curve in the direction sought with a large enough effect; an effect the other way counts as inactive or inconclusive; also: potency is read from the fitted curve at half-maximal effect; nearly all actives have a fitted effect of over 40% in size). Summed up:
as §2

Assay [12] is described as follows: qHTS Screen of the MIPE 4.0 Collection Against Ewings Sarcoma (RDES) (AID 1259252; active = well fitted curve in the direction sought with a large enough effect; an effect the other way counts as inactive or inconclusive; also: potency is read from the fitted curve at half-maximal effect; nearly all actives have a fitted effect of over 35% in size). Summed up: as §2
Assay [13] can be described thus: qHTS profiling for inhibitors of Plasmodium falciparum (DD2) proliferation (AID 743323). The note with it: lower = more inhibition; at 28.7 µM (top of the series) unless noted. The method in brief:
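SYBR Green fluorescence (ex 485, em 535 nm) of lysed cultures gives parasite DNA content; wells normalized to artemisinin (0.29 uM) and DMSO controls. Infected red cells: 0.3% parasitemia, 2.5% hematocrit, 72 h, 37 C.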

Assay [14] in a line: qHTS profiling for inhibitors of Plasmodium falciparum (HB3) proliferation (AID 743324; active = well fitted curve in the direction sought with a large enough effect; an effect the other way counts as inactive or inconclusive;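 also: 100% = DMSO vehicle wells and 0% = artemisinin-treated control wells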). The note with it: Plasmodium falciparum HB3 blood-stage proliferation; at 28.7 µM (top of the series) unless noted. Summed up: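 SYBR Green fluorescence (485 ex/535 em) of lysed cultures, incubated overnight at room temperature in the dark, quantifies parasite DNA. Infected erythrocytes at 0.3% parasitemia and 2.5% hematocrit were exposed 72 h; values normalized to DMSO and 0.29 uM artemisinin controls.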

The nature of assay [15]: Identifying Small Molecule Inhibitors of Pancreatic Cancer Stem Cells (SN12C, Adherent) (AID 1259358; active = well fitted curve in the direction sought with a large enough effect; an effect the other way counts as inactive or inconclusive;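 also: cell survival measured after 48 h of compound exposure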). The method in brief:
(§3)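 Endpoint: ATP-based luminescence, 48 h drug exposure. Bortezomib at 9.2 uM final as full-kill control; DMSO vehicle as negative control; activity normalized between vehicle and cell-free wells.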

Assay [16] is described as follows: Identifying Small Molecule Inhibitors of Pancreatic Cancer Stem Cells (SN12C, Spheroid) (AID 1259360; active = well fitted curve in the direction sought with a large enough effect; an effect the other way counts as inactive or inconclusive;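 also: 100% = DMSO-treated cells and 0% = wells without cells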). The conditions noted are these: Potency: SN12C spheroid viability. Summed up:
as §3

Records with an inconclusive call do not appear. The source made the active and inactive calls. Unless noted, no rule for the calls is given here.

This is an account of results in PubChem BioAssay (NCATS).

Take `Cc1ccc(C2=Nc3ccc(Cl)cc3OC2)cc1`: the parasite growth, % of DMSO control in [1] was determined as 30.3%. In assay [2], the parasite growth remaining, % of DMSO control (lower = more inhibition) amounted to 94.3%. This compound displayed a parasite growth, % of control (lower = inhibition) in [3] of 26.5%. In addition, the growth, % of control in [4] came to 55.7%. Besides, the cell viability, % of control (lower = more cytotoxic) in assay [5] was found to be 73.9%. In addition, the viability (% of control) in assay [6] was 85%. In addition, the Potency result in [7] and in [8] was “inactive” in each case. In addition, the Potency in [9] was 16.6 µM (active).
For the compound `CC1(C)CC(=O)c2c(C(F)(F)F)nn(-c3ccc(C(N)=O)c(NC4CCC(O)CC4)c3)c2C1` (configuration not stated), the parasite growth, % of DMSO control in assay [1] was 5.39%. Further, in assay [2], the parasite growth remaining, % of DMSO control (lower = more inhibition) turned out to be 8.63%. In [3], the parasite growth, % of control (lower = inhibition) turned out to be 13%. In assay [4], this compound gave a growth, % of control of 3.53%. Moreover, in [5], the cell viability, % of control (lower = more cytotoxic) worked out at 8.13%. Moreover, the viability (% of control) in assay [6] was 13.5%. In addition, the Potency entry in [7] and in [8] was “inactive” in each case. Also, the Potency is 0.148 µM (active) in assay [9] and 0.0833 µM (active) in [10].
As for `COC(=O)N1CCN(Cc2cccc(NC(=O)Nc3ccc(C)nc3)c2F)CC1`, the parasite growth, % of DMSO control in [1] stood at 20.8%. Moreover, in assay [2], the parasite growth remaining, % of DMSO control (lower = more inhibition) amounted to 71.8%. The same compound gave a parasite growth, % of control (lower = inhibition) in assay [3] of 41.1%. Besides, the growth, % of control in [4] was 29.8%. The cell viability, % of control (lower = more cytotoxic) in [5] was 149%. Further, the viability (% of control) in assay [6] stood at 90.8%. For the same compound, the Potency entry in assay [7], in assay [8], in assay [9] and in assay [10] was “inactive” each time. In addition, the Potency in assay [11] is 8.33 µM (active).
In the case of `O=C(O)C1=CO[C@@H](O[C@@H]2O[C@H](CO)[C@H](O)[C@H](O)[C@H]2O)[C@@H]2C(CO)=CC[C@H]12`, the parasite growth, % of DMSO control in [1] came out at 99.8%. Besides, the parasite growth remaining, % of DMSO control (lower = more inhibition) in [2] came to 96.1%. The compound also had a parasite growth, % of control (lower = inhibition) in [3] of 83.9%. The compound also returned a growth, % of control in assay [4] of 103%. Besides, in [5], the cell viability, % of control (lower = more cytotoxic) amounted to 78.1%. The viability (% of control) in [6] was determined as 23.1%. Moreover, the Potency entry in assay [7], in [8], in [9] and in assay [10] was “inactive” each time. Moreover, in assay [11], the Potency is 16.6 µM (active).
`CC(C)c1c(C(=O)Nc2ccccc2)c(-c2ccccc2)c(-c2ccc(F)cc2)n1CC[C@H](O)C[C@@H](O)CC(=O)O`: the parasite growth, % of DMSO control in [1] was 7.03%. Also, in assay [2], the parasite growth remaining, % of DMSO control (lower = more inhibition) turned out to be 82.2%. This compound registered a parasite growth, % of control (lower = inhibition) in [3] of 17.6%. The growth, % of control in [4] is 4.89%. Also, the cell viability, % of control (lower = more cytotoxic) in [5] worked out at 41.5%. Moreover, the viability (% of control) in assay [6] was 93.6%. Also, the Potency result in assay [7] and in assay [8] was “inactive” each time. Also, the Potency in assay [9] was 23.5 µM (active); in [10], 3.72 µM (active).
As for `CCN(CCO)CCCOc1ccc2c(Nc3cc(CC(=O)Nc4cccc(F)c4)[nH]n3)ncnc2c1`, the parasite growth remaining, % of DMSO control (lower = more inhibition) in [2] worked out at 11.6%. The parasite growth, % of control (lower = inhibition) in assay [3] amounted to 17.8%. For the same compound, the growth, % of control in [4] amounted to 6.77%. Moreover, in assay [5], the cell viability, % of control (lower = more cytotoxic) is 90.4%. In [6], the viability (% of control) turned out to be 15.3%. Besides, the Potency result in [7] and in assay [8] was “inactive” in each case. The Potency in [11] was 0.166 µM (active); in [9], 0.0833 µM (active); in assay [10] it was 0.059 µM (active).
For the compound `C[C@]12CC[C@@H]3c4ccc(O)cc4CC[C@H]3[C@H]1[C@@H](O)[C@@H](O)[C@H]2O`, in assay [1], the parasite growth, % of DMSO control stood at 5.15%. Besides, in [2], the parasite growth remaining, % of DMSO control (lower = more inhibition) turned out to be 9.25%. In assay [3], this compound registered a parasite growth, % of control (lower = inhibition) of 7.28%. This compound also registered a growth, % of control in assay [4] of 2.52%. Also, the cell viability, % of control (lower = more cytotoxic) in [5] turned out to be 218%. The viability (% of control) in assay [6] stood at 44.4%. Moreover, the Potency entry in [7], in assay [9] and in [10] was “inactive” throughout. Besides, the Potency in assay [12] was 20.9 µM (active).
For the compound `O=C(CCCN1CCN(c2ccc(F)cc2)CC1)NC1c2ccccc2CSc2ccccc21` (configuration not stated), the parasite growth, % of DMSO control in assay [1] was found to be 76%. Moreover, the parasite growth, % of control (lower = inhibition) in assay [3] worked out at 80.9%. Moreover, in assay [4], the growth, % of control was 57.9%. In [5], the cell viability, % of control (lower = more cytotoxic) came out at 91.5%. In addition, in [6], the viability (% of control) came out at 58.7%. The Potency entry in [7] is “inactive”. Further, the Potency in assay [12] was 14.8 µM (active); in assay [10] it was 16.6 µM (active).
In assay [13], `CCC=CC[C@H]1C(=O)CC[C@@H]1CC(=O)OC` displayed an activity, percent of control of 93.1%. Also, the remaining proliferation (% of control), lower = more inhibition in assay [14] is 113%. In addition, in [1], the parasite growth, % of DMSO control was 62.5%. For the same compound, the parasite growth remaining, % of DMSO control (lower = more inhibition) in assay [2] is 109%. Besides, in assay [3], the parasite growth, % of control (lower = inhibition) was 86.4%. This compound registered a growth, % of control in [4] of 79.8%. Also, the cell viability, % of control (lower = more cytotoxic) in assay [5] worked out at 137%. The viability (% of control) in assay [6] was determined as 107%. In addition, the Potency entry in assay [7], in assay [9], in assay [15] and in assay [16] was “inactive” throughout. Also, the Potency in assay [11] was 16.6 µM (active).
